According to PubChem BioAssay (NCI):
This is part of a sample that, as a whole, favours compounds with a hit. Of some 79,000 tested, about 15% had one in any assay. The source made the active and inactive calls. Cut-off read from the data, not from the text of the source: active = growth inhibition above about 70%; inactive = the rest.

Assays:
[1] = NCI Yeast Anticancer Drug Screen. Data for the rad50 strain (AID 155);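 note: 0% = growth of vehicle-only cultures of the same strain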; conditions: S. cerevisiae rad50 strain growth inhibition; at 50.0 µM; active compounds read high
Summary of the method: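 Readout: growth inhibition relative to vehicle-treated cultures. Compound exposure was carried out in a genetically defined yeast strain deficient in DNA damage repair.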

[2] = NCI Yeast Anticancer Drug Screen. Data for the mec2-1 strain (AID 157); conditions: S. cerevisiae mec2-1 strain, at 50.0 µM, active compounds read high
Summary of the method: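 mec2-1 yeast strain, carrying an alteration in DNA damage repair or cell cycle control, was exposed to compounds; growth inhibition was measured relative to vehicle-treated controls.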

[3] = NCI Yeast Anticancer Drug Screen. Data for the sgs1 mgt1 strain (AID 161);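 note: 0% = growth of cultures given vehicle only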; conditions: S. cerevisiae sgs1 mgt1 strain, at 50.0 µM, active compounds read high
Summary of the method: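 Yeast cells carrying a defined DNA-repair defect were exposed to test compounds. Growth inhibition was measured relative to vehicle-treated controls.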

[4] = NCI Yeast Anticancer Drug Screen. Data for the cln2 rad14 strain (AID 165);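 note: 0% = growth equal to vehicle treated cultures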; conditions: S. cerevisiae cln2 rad14 strain, at 50.0 µM, active compounds read high
Summary of the method: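 Yeast carrying cln2 and rad14 alterations (cell cycle control and DNA damage repair) were exposed to compounds. Growth inhibition was measured against vehicle-treated controls.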

[5] = NCI Yeast Anticancer Drug Screen. Data for the bub3 strain (AID 167); conditions: S. cerevisiae bub3 mutant strain, at 50.0 µM, active compounds read high
Summary of the method: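 Readout: yeast growth inhibition, expressed relative to vehicle-only wells. The test organism is a mutant strain from a panel with lesions in DNA repair or checkpoint genes.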

[6] = NCI Yeast Anticancer Drug Screen. Data for the mlh1 rad18 strain (AID 175); conditions: S. cerevisiae mlh1 rad18 strain growth inhibition; at 50.0 µM; active compounds read high
Summary of the method: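 Growth inhibition of the yeast strain was measured after compound exposure and expressed relative to vehicle-treated controls. The strain carries defined defects in DNA damage repair.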

Measured: growth inhibition

CSc1c(C)c(C)nn1-c1ccccc1
inactive: [1] -8.35% | [2] -7.6% | [3] 9.45% | [4] -1.4% | [5] 1.35% | [6] -5.75%

CC(=O)Nc1nc(NC(C)=O)c2nc(C)cnc2n1
inactive: [1] 4.45% | [2] 20.6% | [3] -2.35% | [4] 24.4% | [5] 10.6% | [6] 25.2%

O=CC(=O)c1ccc(Br)cc1
inactive: [1] 13.7% | [2] 19.2% | [3] 13.2% | [4] -1.05% | [5] -7.15% | [6] 19.4%

CN(C)c1nc2ccc(Cl)cc2c(=O)[nH]1
inactive: [1] 6.25% | [2] 4.55% | [3] -14% | [4] 3.55% | [5] -17.9% | [6] 3.9%

COc1ccc(C(=O)OCc2ccccc2CN2CCOCC2)cc1
inactive: [1] 0.75% | [2] 12.5% | [3] -8.45% | [4] 30.3% | [5] -4.9% | [6] -26.4%

c1cc(CSC2=NCCN2)ccc1CSC1=NCCN1
inactive: [1] -8% | [2] 9.25% | [3] -9.2% | [4] -24.3% | [5] 8.9% | [6] -3.85%

Clc1ccc(OCc2nnc3n2N=C(c2ccccc2)CS3)cc1
inactive: [1] 36.5% | [2] 7.1% | [3] 15.9% | [4] 36.2% | [5] 23.5% | [6] 15.9%

COC(=O)Nc1cn2nc(C)sc2n1
inactive: [1] -17.4% | [2] 11.4% | [3] -10.1% | [4] -16.1% | [5] 2.6% | [6] -6.95%

C/C(=N/NC(N)=O)c1cn[nH]c1C
inactive: [1] -27.6% | [2] -14.8% | [3] 3.7% | [4] -66% | [5] 11.9% | [6] 11.8%

CC1COC(c2ccc(C(C)C)cc2)O1 (centres undefined)
inactive: [1] 7.5% | [2] 0.35% | [3] 0.25% | [4] -8.9% | [5] 0.55% | [6] -4.4%

CCCc1cccc[n+]1CC(=O)c1ccccc1
inactive: [1] 5.65% | [2] 11.1% | [3] 4.95% | [4] -51.5% | [5] 25.4% | [6] -1.65%

Clc1cccc(-c2sc(-c3cccs3)cc2Cc2cccs2)c1
inactive: [1] -42.8% | [2] -39.8% | [3] -29.4% | [4] 2.2% | [5] -9.2% | [6] -14.5%

NCCNCCCNC(=O)c1cc(-c2ccccc2)nc2ccccc12
inactive: [1] -18.8% | [2] -6.35% | [3] -1.7% | [4] -11.9% | [5] 14.9% | [6] -3.95%

C/C=C/C=c1/[nH]c(=O)/c(=C\C)[nH]c1=O
inactive: [1] -6.85% | [2] -5.15% | [3] -10.6% | [4] -21.5% | [5] 0.95% | [6] -14.2%

O=C(COCC(=O)N/N=C/c1ccc(O)cc1)N/N=C/c1ccc(O)cc1
inactive: [1] -10.4% | [2] 22.2% | [3] 31.8% | [4] -11.9% | [5] 18.1% | [6] 26.3%

CCN1C(=O)/C(=C/c2cc([N+](=O)[O-])ccc2OCC(=O)O)SC1=S
inactive: [1] -1.85% | [2] -11.3% | [3] 3.5% | [4] -42.8% | [5] 2.55% | [6] 1.4%

O=C1c2ccccc2C(=O)C1(Cl)C(Cl)c1ccc([N+](=O)[O-])cc1 (centres undefined)
active: [1] 99.3% | [2] 98.9% | [3] 99.6% | [4] 99.1% | [5] 99.3% | [6] 99.5%

Nc1n[nH]c(CCCCc2nc(N)n[nH]2)n1
inactive: [1] -23.2% | [2] -24.4% | [3] -2.55% | [4] -39.8% | [5] -4.25% | [6] -1.9%

O=S(=O)(Cl)c1cc(Cl)ccc1Cl
inactive: [1] 24.8% | [2] -19.8% | [3] -17.1% | [4] -72.2% | [5] -3.6% | [6] -4.1%

Cc1ccc(CO)cc1
inactive: [1] 13.9% | [2] -6.7% | [3] 21.9% | [4] -5.6% | [5] -2.05% | [6] 21.7%

CCCCOC(=O)NC(=O)c1cn(CCSCCOC(=O)NCCCCCCNC(=O)OCCSCCn2cc(C(=O)NC(=O)OCCCC)c(=O)[nH]c2=O)c(=O)[nH]c1=O
inactive: [1] -15.2% | [2] -12.5% | [3] -9.55% | [4] 2.15% | [5] -15.9% | [6] -15.4%

COc1ccc(C(c2cc(OC)c(OC)c(OC)c2)N2C(=O)CCC2C(=O)O)cc1 (centres undefined)
inactive: [1] -21.6% | [2] -13.6% | [3] -16.6% | [4] -11.8% | [5] -4.15% | [6] -8.3%

CNC(=O)OCc1c(COC(=O)NC)c(-c2ccc(C(C)(C)C)cc2)n(C)c1C
inactive: [1] 3.45% | [2] 12.9% | [3] 5.5% | [4] -2.75% | [5] 15.8% | [6] 22.1%

CCCCS(=O)(=O)C[N+](C)(CC)CC
inactive: [1] 34.1% | [2] -0.7% | [3] -5.45% | [4] -6.85% | [5] -4.65% | [6] 3.45%

CCOC(O)C(F)(F)F (centres undefined)
inactive: [1] 9.2% | [2] -0.7% | [3] 10.6% | [4] 15.8% | [5] 0.45% | [6] 13.2%

CC(=O)OC1CC(O)CC2=CCC3C4CCC(C(C)(O)C(O)CC5COC(=O)C5C)C4(C)CCC3C21C (centres undefined)
inactive: [1] 6.8% | [2] 5.4% | [3] 14.6% | [4] 3.45% | [5] -32.1% | [6] -30.1%

C[N+](C)([O-])Cc1cccc(NC(=O)c2ccc(C(=O)Nc3cccc(C[N+](C)(C)[O-])c3)cc2)c1
inactive: [1] -4.3% | [2] 1.25% | [3] -8.2% | [4] 1.3% | [5] -12.8% | [6] -7.95%

Cc1ccc2nc(CC(=O)c3ccccc3)c(CC(=O)c3ccccc3)nc2c1
inactive: [1] 0.7% | [2] -17% | [3] 2.25% | [4] 24.1% | [5] 0.15% | [6] -2.9%

O=C1CSCc2sccc21
inactive: [1] 37% | [2] 26.1% | [3] 6.55% | [4] -14.4% | [5] 17.3% | [6] 2.95%

NC(C(=O)O)C(F)(F)C(=O)O (centres undefined)
inactive: [1] 2.45% | [2] -18.7% | [3] -2.7% | [4] -33.1% | [5] -7.3% | [6] -1.15%

N/C(CCOCC/C(N)=N\O)=N/O
inactive: [1] 16.8% | [2] 25.4% | [3] -22.4% | [4] -1.85% | [5] -2.3% | [6] 6.5%

CCN(CC)CCC(=O)O[C@H]1CC[C@H](CC(C)[C@H]2CC(=O)C(C)C=C(C)[C@H](OC(=O)CCN(CC)CC)C(OC)C(=O)[C@@H](C)CC(C)/C=C/C=C/C=C(C)C(OC)CC3CC[C@H](C)[C@](O)(O3)C(=O)C(=O)N3CCCCC3C(=O)O2)CC1OC (some centres undefined)
active: [1] 89.6% | [2] 91.8% | [3] 92.8% | [4] 89.3% | [5] 91.5% | [6] 86.5%

CCCCCCCCCCCCCC(=O)Oc1ccc([N+](=O)[O-])cc1
inactive: [1] -2.65% | [2] 0.05% | [3] -13.1% | [4] 11.2% | [5] -9.2% | [6] 14.4%

CCC1CCCCC1O (centres undefined)
inactive: [1] 1.6% | [2] -7% | [3] -30.5% | [4] 7.35% | [5] -22.7% | [6] 6.1%

O=C1C2C(C(=O)N1c1ccccc1)C1([N+](=O)[O-])C=C3c4ccccc4N(C(=O)c4ccccc4)C32C2C(=O)N(c3ccccc3)C(=O)C21 (centres undefined)
inactive: [1] -24.9% | [2] 12.8% | [3] -15.4% | [4] 36.3% | [5] -6.35% | [6] -4.9%

CC(C)(C)/[N+]([O-])=C/C(c1ccccc1)C(/C=[N+](/[O-])C(C)(C)C)c1ccccc1 (centres undefined)
inactive: [1] -3.5% | [2] -4.5% | [3] -15.3% | [4] 3.85% | [5] -2.1% | [6] -18.6%

Cc1ccc(S(=O)(=O)N/N=C2\CCC3(C)C(=CCC4C3CCC3(C)C(C(C)CCCC(C)C)CCC43)C2(C)C)cc1 (centres undefined)
inactive: [1] 0.45% | [2] -1.2% | [3] -11.2% | [4] 2.75% | [5] -7.95% | [6] -0.1%

O=S(=O)(c1ccccc1)c1ccccn1
inactive: [1] -13.1% | [2] -13.2% | [3] -19.9% | [4] 6.2% | [5] 3.7% | [6] -22.1%

CCC(CO)Nc1nc2c(c(=O)n(C)c(=O)n2C)n1CCO (centres undefined)
inactive: [1] -21.9% | [2] -1.9% | [3] 1% | [4] 8.15% | [5] -14.7% | [6] -4.75%
